Screening results (PubChem BioAssay)
Hits are enriched below; roughly 4.3% of the tested compounds scored in any of these assays.
Anthrax LF prot: anthrax lethal factor protease inhibition. 0.12% of 360,000 active. P15917. inhibition, % at 10 µM. AID 588501. multiplex microsphere protease cleavage assay, LF; note: plate controls were buffer without enzyme for full effect and enzyme alone for no effect
Autofluor counter: counter-screen for toxin protease inhibitors: compound fluorescence | compound autofluorescence counterscreen, microsphere flow cytometry; stronger effect = higher value | fluorescence intensity (test concentration not listed) | 3.1% of 360,000 active | AID 624483; in the data active = fluorescence intensity above about 16000; inconclusive = no clear call, values can overlap the other calls
PfHsp40 rescue: compounds rescuing yeast from Plasmodium falciparum HSP40 toxicity; 0.68% of 340,000 active; growth rescue, % at 12.5 µM; S. cerevisiae expressing PfHsp40, growth rescue, ATP luminescence; in the data active = growth rescue above about 28%, passing the limit was not always enough; inconclusive = no clear call, values can overlap the other calls;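 note: yeast W303a lacking pdr1 and pdr3 grown in galactose medium; growth measured after three days at 30 °C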
BoNT A protease: inhibitors of Botulinum neurotoxin A light chain protease. AID 588499. multiplex microsphere protease substrate cleavage, flow cytometry. inhibition, % at 10 µM. 0.17% of 360,000 active; note: plate controls were buffer without enzyme for full effect and enzyme alone for no effect
BoNT F protease: BoNT F light chain protease inhibition; 0.22% of 360,000 active; Multiplex microsphere protease cleavage assay, flow cytometry; AID 588497; inhibition, % at 10 µM; in the data active = inhibition above about 35%, passing the limit was not always enough; inconclusive = no clear call, values can overlap the other calls; note: plate controls were buffer without enzyme for full effect and enzyme alone for no effect
MazF activator: MazEF (E. coli) toxin RNase activation | 0.32% of 350,000 active | activation, % at 20 µM | P0AE70 | FAM/BHQ RNA-DNA oligo cleavage fluorescence, 5 h; in the data active = activation above about 50%
Target sequence (P0AE70 whole entry, looked up): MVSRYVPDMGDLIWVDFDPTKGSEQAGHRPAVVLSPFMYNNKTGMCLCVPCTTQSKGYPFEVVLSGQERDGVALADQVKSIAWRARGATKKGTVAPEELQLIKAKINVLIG
Numbers without * were called inactive; ? = inconclusive; / = not tested or not shown; ! = not confirmed by another sample. Cut-off read from the data, not from the text of the source, unless noted: active = inhibition above about 30%; inconclusive = no clear call, values can overlap the other calls; inactive = below that.

SMILES	Anthrax LF prot	Autofluor counter	PfHsp40 rescue	BoNT A protease	BoNT F protease	MazF activator
Cc1ccc(C2=N/C(=C/c3cccs3)C(=O)N2Nc2ccccc2)cc1	58.4*	6977	8.7	80.1*	42.9*	2.0
CCN(Cc1ccccc1)S(=O)(=O)c1nc2nc(C)c(C)c(C)n2n1	-0.5	17154*	0.1	-2.4	-4.0	2.6
CNc1c([N+](=O)[O-])cnn1-c1ccc(Cl)cc1Cl	-3.1	18639*	1.2	-4.8	-9.5	8.4
C=CCN1CCc2c(cc(O)c(O)c2Cl)C(c2ccccc2)C1 (stereo unspecified)	1.0	6007	46.4*	-1.2	-24.2	3.4
COc1cccc(-c2nn3c(-c4cccc(C)c4)nnc3s2)c1	-3.5	17527*	-1.9	-3.9	-6.7	3.3
O=C(O)C1C2C=CC(C2)C1C(=O)NC1CCN(Cc2ccccc2)CC1 (stereo unspecified)	0.7	20434*	1.0	?	1.4	-2.2
Cc1snc(SCc2cccc(Cl)c2)c1C#N	0.1	3107	/	0.2	-22.0	0.3
COC(=O)NNC(=O)/C=C/c1ccccc1	1.1	2368	-1.1	-0.4	-4.1	-1.2
C=CCN(CC=C)CCOc1cccc(Oc2ccccc2)c1	-0.6	2552	2.7	2.2	13.7	-4.1
O=c1[nH]cc(F)c(=O)[nH]1	-13.0	6414	256.2*!	-1.3	-10.6	5.7
O=C(CN(Cc1ccc(F)cc1)C(=O)CCC(=O)Nc1nccs1)NCC1CCCO1 (stereo unspecified)	-2.5	4168	-1.0	0.1	4.4	8.1
Cc1cnn(CCC(=O)NNC(=S)Nc2ccccc2)c1	-0.2	22734*	2.2	-0.8	-0.8	-1.4
CCN(C(=O)c1ccc(NC(C)=O)cc1)c1ccccc1	0.2	21341*	-0.3	4.1	2.7	0.7
O=S(=O)(NN=C1CCCCCC1)c1ccc(Cl)cc1	-0.8	6109	-1.1	-1.3	-5.7	0.4
CCNc1nc(NC(C)C)nc(-c2ccncc2)n1	-4.7	7561	/	-0.6	-11.1	/
CCC1CCCCN1C/C=C/c1ccccc1[N+](=O)[O-] (stereo unspecified)	1.6	20733*	0.1	6.7	8.1	-7.2
O=C(c1cccc(S(=O)(=O)N2CCOCC2)c1)N1CCCC1	-7.2	6830	0.6	-0.4	-11.5	1.1
CNc1c([N+](=O)[O-])cnn1-c1ccccc1Cl	-1.0	23635*	-0.6	-0.1	0.0	1.2
CC(C)CCNC(=O)c1ccc(CS(=O)(=O)Cc2ccccc2F)o1	2.5	4666	-0.8	-1.4	-8.1	-3.5
C/C(=N\NC(=O)C1(C)NC(C)(C)Cc2ccccc21)c1ccccc1 (stereo unspecified)	-2.1	2637	-0.2	-0.5	-5.0	4.4
O=C(CCl)Nc1ccc(N2CCCCCC2)cc1	-2.7	1902	2.8	0.1	-2.8	14.1
CCOC(=O)CNc1c(-c2ccc(O)cc2)nc2ccc(Cl)cn12	-6.2	23767*	0.4	-0.9	0.3	4.5
COc1ccc(C2C(C(C)=O)=C(O)C(=O)N2c2ccc(F)cc2)cc1 (stereo unspecified)	/	/	-0.6	/	/	2.6
N#C/C(=C/c1ccc(N2CCCCC2)o1)C(=O)Nc1ccc(Cl)cc1	-1.3	17947*	0.1	-1.1	36.5*	-323.2
N=c1n(CCN2CCCC2)c2ccccc2n1CC(O)c1ccco1 (stereo unspecified)	1.0	21466*	0.7	4.5	3.6	6.6
SMILES	Anthrax LF prot	Autofluor counter	PfHsp40 rescue	BoNT A protease	BoNT F protease	MazF activator
COC(=O)CC1SC(=O)NC1=Nc1ccc(C)cc1 (stereo unspecified)	-2.2	8879	0.1	-0.3	-1.7	8.5
COc1cc2c(cc1OC)C1(NCC2)C(=O)Nc2ccccc21 (stereo unspecified)	0.4	16750*	-0.6	-1.9	-5.0	-12.9
COC(=O)/C(=C(/F)Sc1cc(C)c(O)c(C)c1)C(F)(F)F	0.4	22354*	0.4	-0.2	-0.4	8.7
O=C(NC1CCCCC1)C(c1ccco1)N(C(=O)c1csnn1)C1CCCC1 (stereo unspecified)	2.7	22986*	0.1	0.7	4.1	0.0
CCOc1ccc(CN2CCN(Cc3cccn3-c3nccs3)CC2CCO)cc1 (stereo unspecified)	0.4	3711	-1.5	1.5	-0.9	3.3
COC(=O)Cn1cnc2ccccc2c1=O	2.8	2392	-0.1	0.5	-2.0	2.0
O=C1/C(=C/c2ccc([N+](=O)[O-])cc2)C=C(c2ccccc2)N1c1ccccc1	-4.7	10543	-2.0	0.9	0.8	29.7
Cc1ccc(-c2nnn(CC(=O)Nc3nnc(C(C)C)s3)n2)cc1	4.7	4593	-1.5	-0.9	-6.3	1.6
O=S(=O)(c1ccc(-c2ccon2)s1)N1CCN(c2ccncc2)CC1	/	/	/	/	/	5.5
Cc1ccc(-c2nc(-c3cccnc3)no2)cc1	-2.0	4766	0.1	-0.4	9.0	3.3
CCCn1c(SCC(=O)NCc2ccco2)nc2c1c(=O)n(C)c(=O)n2C	-0.1	22819*	1.4	1.0	-1.4	4.7
O=C(CSc1nnc(CNC(=O)c2ccccc2)o1)Nc1nccs1	1.0	5810	-0.7	1.2	-4.2	-0.1
Cc1ccc(C(C)C)c(OCC(=O)Nc2ccc3c(c2)nc(CCN2CCCCC2)n3C)c1	-3.2	5681	0.3	0.1	-6.8	6.6
Cc1ccc(-n2nnnc2SCc2nc3sc(C)c(C)c3c(=O)[nH]2)cc1	0.0	8852	-1.1	0.6	-3.9	67.9*
COCC(=O)Nc1nc2n(n1)C(c1ccc(Cl)cc1)CC(c1ccc(OC)cc1)N2 (stereo unspecified)	-0.5	2935	-0.3	0.2	-8.3	4.2
COc1ccc(CCCc2nnc(SCc3nc4ccccc4c(=O)[nH]3)n2C)c(C)c1	0.6	4357	1.5	0.3	-1.2	-1.1
CCN(CC)CCn1c2c(c(SCC(=O)Nc3cc(C)on3)nc1=O)CCCC2	1.7	6572	-0.2	-0.5	?	1.3
O=C(COC(=O)CCC1CCCC1)Nc1ccc(Cl)cn1	-0.7	17161*	1.1	-1.1	-1.1	9.6
OC(COCc1ccccc1)CN1CCN(c2ccccc2F)CC1 (stereo unspecified)	-1.5	22811*	-1.5	0.8	-0.8	0.4
CCc1ccc(NCCC(=O)c2ccc(Cl)cc2)cc1	-5.2	7029	2.4	-0.6	-8.2	3.3
N#Cc1c(N)nc2c(c1-c1cccnc1)CCCCC2	-6.4	21866*	0.6	?	-0.7	2.8
COc1ccccc1-c1cnc(C(O)c2ccc(Cl)cc2)[nH]1 (stereo unspecified)	1.3	3043	/	-0.1	-5.1	/
c1ccc(Cc2nn3c(COc4ccccc4)nnc3s2)cc1	-1.4	24302*	1.7	-3.4	-2.8	-2.1
Cc1cccc(OCC(=O)Nc2cccc(C(=O)Nc3ccccc3C(=O)O)c2)c1	-2.1	1922	-1.3	0.3	-6.1	0.9
